# Source: PubChem BioAssay AID1768 (National Center for Advancing Translational Sciences (NCATS), 2009)
# The whole screen tested about 270,000 compounds, of which about 620 (0.23%) were called active. Another 12% or so got no clear call; they are omitted. The entries come from a sample that favours actives as a whole. A call without a number means that no potency is given here. Unmarked numbers belong to inactive results. Calls come from the whole dose curve; as a rule, active = well fitted inhibition curve with a large enough effect in the polarisation, with a control signal flat (not every such curve was filed as active); inconclusive = small, poorly fitted or top-dose-only effect, or effect the other way, or a change in a side signal; inactive = no such curve, though single readings can be large or run the other way; the % refers to the polarisation.
# Target: Menin (Homo sapiens) (UniProt O00255)
# Assay: qHTS Assay for Inhibitors Targeting the Menin-MLL Interaction in MLL Related Leukemias: Competition With Texas Red Labeled MLL-derived Mutant Peptide
# Conditions: fluorescence polarization; series mostly up to 61.6 µM
# Potency is the fitted concentration of half-maximal effect.
# Chain of Menin (Homo sapiens) (O00255 whole entry, looked up): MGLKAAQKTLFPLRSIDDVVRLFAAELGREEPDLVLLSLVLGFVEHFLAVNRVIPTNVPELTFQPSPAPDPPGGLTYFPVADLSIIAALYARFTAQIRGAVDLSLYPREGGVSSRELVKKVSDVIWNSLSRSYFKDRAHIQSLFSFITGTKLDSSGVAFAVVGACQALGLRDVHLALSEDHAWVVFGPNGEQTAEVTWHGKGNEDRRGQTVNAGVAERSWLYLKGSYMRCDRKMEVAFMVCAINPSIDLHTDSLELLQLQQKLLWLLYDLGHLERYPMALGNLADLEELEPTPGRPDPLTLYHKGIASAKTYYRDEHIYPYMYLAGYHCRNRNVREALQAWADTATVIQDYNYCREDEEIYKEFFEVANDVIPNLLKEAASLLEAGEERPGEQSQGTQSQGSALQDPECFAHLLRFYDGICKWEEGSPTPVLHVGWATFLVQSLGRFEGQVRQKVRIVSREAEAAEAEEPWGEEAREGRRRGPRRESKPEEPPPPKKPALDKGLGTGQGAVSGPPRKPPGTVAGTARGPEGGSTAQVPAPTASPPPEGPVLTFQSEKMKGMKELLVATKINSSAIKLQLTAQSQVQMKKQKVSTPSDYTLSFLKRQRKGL
Structure (SMILES),Potency,"FP activity change, negative = inhibition"
O=C(COC(=O)c1cccs1)Nc1ccccc1Cl,inactive,
CCOc1cc(-c2cc(-c3ccc(NC(C)=O)cc3)nc(N)c2C#N)ccc1O,inactive,
Cc1cc(=O)oc2c(C)c(OC(C)C(=O)NC3CCN(Cc4ccccc4)CC3)ccc12 (stereo not given),inactive,
CCOC(=O)c1c(N)sc(C(C)=O)c1C,inactive,
CCOCCCNc1nc(-c2ccccc2)nc2ccccc12,inactive,
O=C(NCCc1ccccc1Cl)C1CCC(=O)N(CCCc2ccccc2)C1 (stereo not given),inactive,
CC(=O)N(Cc1cc(=O)[nH]c2ccccc12)c1ccc(C)cc1C,inactive,
O=C1CCC(C(=O)N2CCN(c3ccccc3Cl)CC2)CN1CC1CCCCC1 (stereo not given),inactive,
CC1Sc2ccc(S(=O)(=O)CCC(=O)NCc3ccccc3Cl)cc2NC1=O (stereo not given),inactive,
Cc1ccccc1OCC(=O)Nc1ccc(S(=O)(=O)N2CCOCC2)cc1,inactive,
CCOCCCn1c(SCC(=O)Nc2cc(OC)ccc2OC)nc2ccccc2c1=O,inactive,
COc1ccc(Br)cc1C1C2C=CCC(C)C2C(=O)N1Cc1ccccc1 (stereo not given),inactive,
CC(C)C[C@H]1CN=C(Nc2ccccc2)N1CC1CCCCC1,inactive,
Cc1ccccc1Nc1nc(-c2cccnc2)cs1,inactive,
COc1cc(/C=C2\CCCc3c2nc2ccccc2c3C(=O)O)cc(Cl)c1O,inactive,
CC(Cc1cccs1)N(Cc1ccc(Cl)cc1)C(=O)c1ccncc1 (stereo not given),inactive,
CCC(CC)COC(=O)C1=C(C)NC(=O)NC1c1ccc([N+](=O)[O-])cc1 (stereo not given),inactive,
COC(=O)c1ccc(CN2C(=O)NC(c3ccccc3)(c3ccccc3)C2=O)o1,inactive,
COc1ccc(N2CCN(C(=O)[C@@H](NC(=O)c3cc(OC)cc(OC)c3)C(C)C)CC2)cc1,inactive,
Cc1cc(C)nc(N/N=C/c2c(CO)cnc(C)c2O)n1,inactive,
Cc1nc2ccccc2c(=O)n1Cc1ccc([N+](=O)[O-])cc1,inactive,
CCN1CC=C2C(C#N)=C(N)C(C#N)(C#N)[C@H](c3ccoc3)[C@H]2C1,17.8 µM (active),

Structure (SMILES),Potency,"FP activity change, negative = inhibition"
Cc1ccc(C)c(N2CCN(C(=O)CCCn3c(=O)c4cccn4c4cccnc43)CC2)c1,inactive,
NS(=O)(=O)c1ccc(CNC(=O)c2cccc(Oc3ccccc3)c2)cc1,inactive,
CC1CCN(CC(O)COc2ccc(C(=O)c3ccccc3)cc2)CC1 (stereo not given),inactive,
COc1ccc(N2CCN(S(=O)(=O)CCNC(=O)C34CC5CC(CC(C5)C3)C4)CC2)cc1,inactive,
CC1CCCN(CC(=O)Nc2cc(Cl)ccc2Oc2ccccc2)C1 (stereo not given),inactive,
CC(C)CNS(=O)(=O)c1ccc(CCC(=O)NCc2ccc(Cl)cc2)cc1,inactive,
CN(Cc1ccccc1)C(=O)C1CCCN(c2ncnc3c2nc2n3CCCCC2)C1 (stereo not given),inactive,
CCc1cccc(C)c1N1C(=O)CN(Cc2ccccc2)C1=S,inactive,
CCCNC(=O)c1ccc(N2CCC3(CC2)CC(c2ccc(Cl)cc2)=NO3)c([N+](=O)[O-])c1,inactive,
CC(C)(COC(=O)Nc1ccccc1)COC(=O)Nc1ccccc1,inactive,
c1cnc(Nc2nc(-c3ccc4ccccc4c3)cs2)nc1,17.8 µM (active),
Cc1c(C)c2c(OCC(=O)NCCCO)cc3c(c2oc1=O)CCC(C)(C)O3,inactive,
C=C1CCN(C(CC(C)C)C(=O)NCc2cc(OC)c(OC)c(OC)c2)S(=O)(=O)c2ccccc21 (stereo not given),inactive,
Cc1ccc(N(Cc2cc(=O)[nH]c3ccccc23)C(=O)CCl)cc1,10 µM (active),
CCOc1ccccc1NC(=S)NC(=O)CCc1ccccc1,inactive,
COC(=O)c1cc(S(=O)(=O)NCC2CCN(Cc3ccc(Cl)cc3)CC2)cn1C,inactive,
O=C(/C=C/Nc1ccccc1OC(F)(F)F)C(F)(F)F,inactive,
COc1ccc(-c2nc3ccccc3c(=O)n2CCc2ccc(O)cc2)cc1,inactive,
COc1cccc(N2C(=O)CN(Cc3ccccc3)C2=S)c1,inactive,
Cc1c(C(=O)NCC(c2ccco2)N2CCCC2)oc2ccc(Cl)cc12 (stereo not given),inactive,
Cc1c(C)c2ccc(OCC(=O)N3CCN(c4cccc(Cl)c4)CC3)cc2oc1=O,inactive,
Cc1ccc(O)c(/C=N/NC(=O)COc2ccc3c(C)cc(=O)oc3c2)c1,inactive,

Structure (SMILES),Potency,"FP activity change, negative = inhibition"
CNC(=O)[C@]1(C(F)(F)F)C[C@H](CCc2ccccc2)CCCO1,inactive,
COc1ccc(NC(=O)c2cc(-c3cc(OC)c(OC)c(OC)c3)nc3ccccc23)c(OC)c1,inactive,
COc1cc(OC)c2c(C)cc(=O)oc2c1C(CCN1CCCCC1)c1ccc(N(C)C)cc1 (stereo not given),inactive,
Cc1nn(-c2ccc([N+](=O)[O-])cc2)c(N)c1-c1ccccc1,inactive,
COc1cc(CN2CCCC(C(=O)c3ccc(SC)cc3)C2)cc(Cl)c1O (stereo not given),inactive,
CCCC[C@]12Cc3cc(OC)c(OC)cc3C(O1)C1=C(CC3(CCCCC3)OC1=O)O2,,-17.1% [at 11.7 µM]
CC(C)C(C)NC(=O)COc1nc2ccccc2nc1N(C)C1CCCCC1 (stereo not given),inactive,
COc1ccc(C)cc1Nc1n[n+](-c2ccccc2)c(-c2cccc(Cl)c2Cl)s1,inactive,
CCc1ccc(S(=O)(=O)N/N=C\c2ccc([N+](=O)[O-])o2)cc1,inactive,
Cc1ccc(S(=O)(=O)c2nc(-c3cccs3)oc2NCc2cccnc2)cc1,inactive,
Cc1ccc(O)c(CNc2nc3ccccc3[nH]2)c1,inactive,
CC1CCN(C2=NC(=O)/C(=C/c3ccc(O)cc3)S2)CC1,inactive,
Cc1c(CN2CC[C@@H](N3CCN(c4ccccn4)CC3)[C@H](O)C2)[nH]c2ccc(F)cc12,inactive,
COCCOC(=O)c1sc(=S)n(CCOC)c1N,28.2 µM (active),
CCN(CC)S(=O)(=O)c1ccc(N2CCOCC2)c(NC(=O)C2CSC3(C)CCC(=O)N23)c1 (stereo not given),inactive,
COc1ccc(C2/C=C\CN(C(=O)c3ccc(C)cc3)C(Cc3ccccc3)C(=O)N2Cc2ccc(F)cc2)cc1 (stereo not given),inactive,
Cc1nnc(NC(=O)C(c2ccccc2)c2ccccc2)s1,inactive,
CC1(C)CCSC(/C=C/c2ccccc2)=N1,31.6 µM (active),
CCc1ccc(CN(C)C(=O)C2CCC(=O)N(Cc3cccc(OC)c3)C2)nc1 (stereo not given),inactive,
Cc1ccc(/C=C2/SC(=S)N(CCC(=O)NCCCN3CCOCC3)C2=O)cc1,inactive,
CCc1ccc(NC(=O)C(=O)NNC(=O)c2cccs2)cc1,inactive,
Cc1ccc(S(=O)(=O)N(Cc2ccccc2)c2ccccn2)cc1[N+](=O)[O-],inactive,

Structure (SMILES),Potency,"FP activity change, negative = inhibition"
Cc1ccc(CNC(=O)C2CCCN2S(=O)(=O)c2ccc3c(c2)C(C)(C)C(=O)N3C)cc1 (stereo not given),inactive,
COc1ccc(CCNC(=O)CSCc2ccc(Br)cc2)cc1OC,inactive,
COc1cc(/C=C2\SC(=O)NC2=O)ccc1OCc1ccc(Cl)nc1,inactive,
Cc1ccc(C(=O)NC23CC4CC(CC(C4)C2)C3)c(Cl)c1,inactive,
CCCCNC(=O)c1cn(CC)c2cc(N3CCN(C(=O)c4ccco4)CC3)c(F)cc2c1=O,inactive,
COC(=O)c1sc(=S)n(-c2ccccc2)c1N,inactive,
CCC1Sc2ccc(S(=O)(=O)CCC(=O)NCc3cccs3)cc2NC1=O (stereo not given),inactive,
COc1ccc(Cn2c(=S)[nH]c3cc(C(=O)NCCCN4CCOCC4)ccc3c2=O)cc1,inactive,
COCCNc1ncnc2ccc(-c3ccccc3CN(C)C)cc12,inactive,
Cc1ccc(OCC(=O)Nc2ccc(N3CCN(C(=O)c4ccco4)CC3)cc2)c(C)c1,inactive,
c1ccc(Cc2ccc(OCCn3ccnc3)cc2)cc1,inactive,
COC(=O)C(CC(C)C)NS(=O)(=O)c1cc(Br)ccc1Br (stereo not given),inactive,
COc1ccc(CNC(=O)/C(C#N)=C/c2cccc(OC)c2OC)cc1,inactive,
CCCCc1cc(=O)oc2c(C)c(OCC(=O)N3CCC(C(N)=O)CC3)ccc12,inactive,
Cc1cc2c(c(=O)n1Cc1ccccc1)C1O[C@](CCCCN3C(=O)c4ccccc4C3=O)(Cc3ccccc31)O2,,12.4% [at 11.7 µM]
O=C(O)Cc1ccc(NC(=O)c2cccs2)cc1,inactive,
CC(=O)N1c2ccc(S(=O)(=O)N3CCCC(C(=O)Nc4ccc(C)cc4C)C3)cc2CC1C (stereo not given),inactive,
CCOC(=O)C(Cc1ccc(N)cc1)N1C(=O)c2ccccc2C1=O (stereo not given),inactive,
Cc1ccc(-n2ncc(C(=O)NC3CC3)c2C2CCN(C(=O)OC(C)(C)C)CC2)c(C)c1,inactive,
